# Measurements: ChEMBL document CHEMBL4513141, “CO-ADD screening of NIH (USA) - Clinical Collection” (2021)
# Entries with a potency or affinity are not part of this list.
# System: Cryptococcus neoformans
# Conditions: Concentration 20 uM; ASSAY_TEST Inhibition of Fungal Growth; detection method Resazurin; Absorption (OD600-OD570); plate type 384well; NBS; CORNING #3640
row,Compound,Inhibition [%]
1,CNCCCCOc1ccccc1Cc1ccccc1.Cl,-8.24
2,CCCCCCCCCCC[C@@H](C[C@@H]1OC(=O)[C@H]1CCCCCC)OC(=O)[C@H](CC(C)C)NC=O [ORLISTAT],-4.7
3,CC(C)[N+]1(C)C2CCC1CC(OC(=O)C(CO)c1ccccc1)C2.[Br-] (configuration not stated),-6.11
4,CC(CN1c2ccccc2Sc2ccccc21)N(C)C.Cl (configuration not stated) [PROMETHAZINE HYDROCHLORIDE],-6.2
5,CN1CCc2cc(Cl)c(O)cc2[C@@H](c2ccccc2)C1.Cl,-7.18
6,CN(C)CCCN1c2ccccc2Sc2ccc(Cl)cc21.Cl [CHLORPROMAZINE HYDROCHLORIDE],2.71
7,CN1CCN(C2=Nc3cc(F)ccc3Cc3ccccc32)CC1 [FLUPERLAPINE],-6.37
8,O=C1Nc2ccc(Cl)cc2[C@@](C#CC2CC2)(C(F)(F)F)O1 [EFAVIRENZ],-5.8
9,C#C[C@]1(O)CC[C@H]2[C@@H]3CCc4cc(O)ccc4[C@H]3CC[C@@]21C [ETHINYL ESTRADIOL],-5.67
10,NNCCc1ccccc1.O=S(=O)(O)O [PHENELZINE SULFATE],-10.12
11,CCC(=O)O[C@]1(C(=O)CCl)[C@@H](C)C[C@H]2[C@@H]3CCC4=CC(=O)C=C[C@]4(C)[C@@]3(F)[C@@H](O)C[C@@]21C [CLOBETASOL PROPIONATE],4.34
12,CCN1CC(CCN2CCOCC2)C(c2ccccc2)(c2ccccc2)C1=O.Cl (configuration not stated),-0.87
13,C[C@@H]1CN(CCCn2c3ccccc3c3ccccc32)C[C@H](C)N1.Cl.O,2.04
14,CC(C(=O)O)c1cccc(C(=O)c2ccccc2)c1 (configuration not stated) [KETOPROFEN],-5.87
15,CCCSc1ccc2[nH]c(NC(=O)OC)nc2c1 [ALBENDAZOLE],42.52
16,CCOC(=O)[C@H](CCc1ccccc1)N[C@@H](C)C(=O)N1[C@H](C(=O)O)C[C@@H]2CCC[C@@H]21,-1.7

row,Compound,Inhibition [%]
1,CC(C)(C(=O)c1cccnc1)c1cccnc1 [METYRAPONE],-9.27
2,NNC(=O)c1ccncc1 [ISONIAZID],-3.6
3,CC(=O)OCC(=O)[C@@]1(O)CC[C@H]2[C@@H]3CCC4=CC(=O)C=C[C@]4(C)[C@H]3[C@@H](O)C[C@@]21C [PREDNISOLONE ACETATE],-1.37
4,CC(C)[C@H](N)C(=O)OCCOCn1cnc2c(=O)nc(N)[nH]c21.Cl [VALACYCLOVIR HYDROCHLORIDE],-5.07
5,CC(C[N+](C)(C)C)OC(N)=O.[Cl-] (configuration not stated) [BETHANECHOL CHLORIDE],0.14
6,NC(=O)N1c2ccccc2CC(=O)c2ccccc21 [OXCARBAZEPINE],-4.73
7,CS(=O)(=O)O.Cc1ccc(NC(=O)c2ccc(CN3CCN(C)CC3)cc2)cc1Nc1nccc(-c2cccnc2)n1 [IMATINIB MESYLATE],9.11
8,CN(C)C(=O)Oc1ccc[n+](C)c1.[Br-] [PYRIDOSTIGMINE BROMIDE],-8.97
9,CN1CCC(=C2c3ccccc3CCc3sccc32)CC1.O=C(O)/C=C\C(=O)O,-10.62
10,CC(=O)O.NCc1ccc(S(N)(=O)=O)cc1 [MAFENIDE ACETATE],-7.57
11,CC(=O)O[C@@]12CO[C@@H]1C[C@H](O)[C@@]1(C)C(=O)[C@H](O)C3=C(C)[C@@H](OC(=O)[C@H](O)[C@@H](NC(=O)OC(C)(C)C)c4ccccc4)C[C@](O)([C@@H](OC(=O)c4ccccc4)[C@H]21)C3(C)C,-6.01
12,CC(C)c1nc(CN(C)C(=O)N[C@H](C(=O)N[C@@H](Cc2ccccc2)C[C@H](O)[C@H](Cc2ccccc2)NC(=O)OCc2cncs2)C(C)C)cs1 [RITONAVIR],-5.87
13,CCN1CCC[C@H]1CNC(=O)c1cc(S(N)(=O)=O)ccc1OC [LEVOSULPIRIDE],2.98
14,Cn1ccnc1S [METHIMAZOLE],0.77
15,C/C=C1/[C@H]2C=C(C)C[C@]1(N)c1ccc(O)nc1C2,-7.02
16,CC(=O)OCC(=O)[C@@]1(O)CC[C@H]2[C@@H]3C[C@H](C)C4=CC(=O)C=C[C@]4(C)[C@H]3[C@@H](O)C[C@@]21C [METHYLPREDNISOLONE ACETATE],-0.41
